# Data from PubChem BioAssay (Tox21).
# Unmarked numbers belong to inactive results. Results filed as inconclusive are left out. Where a call stands in place of a potency, no number is given. Active and inactive are the calls of the source. Unless noted, calls come from the whole dose curve.
# Tests used:
# [1] = Nuclear factor erythroid 2-related factor 2/antioxidant responsive element (Nrf2/ARE) small molecule agonists: qHTS cell viability counter screen in human keratinocytes (AID 1919968; active = well fitted curve in the direction sought with a large enough effect in the repeat runs; an effect the other way counts as inactive or inconclusive; note: nearly all actives have a fitted effect of over 55% in size; note: potency is the fitted concentration of half-maximal effect)
# How it was run: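 After a 5 h attachment period, ARE-reporter keratinocytes were dosed with compounds in DMSO and then cultured 23 h at 37 C. Cell viability came from CellTiter-Fluor signal read after a further 1 h.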
# [2] = Nuclear factor erythroid 2-related factor 2/antioxidant responsive element (Nrf2/ARE) small molecule agonists: luciferase reporter gene qHTS assay in human keratinocytes (AID 1919969); note: nearly all actives have a fitted effect of over 35% in size; note: potency is the fitted concentration of half-maximal effect
# [3] = target: Gonadotropin-releasing hormone receptor (Homo sapiens) (UniProt P30968); experiment: Human gonadotropin-releasing hormone receptor (GnRHR) small molecule agonists, calcium flux assay in GnRHR-HEK293 cells (AID 1920063); note: nearly all actives have a fitted effect of over 35% in size
# Gonadotropin-releasing hormone receptor (Homo sapiens), sequence (P30968 whole entry, looked up): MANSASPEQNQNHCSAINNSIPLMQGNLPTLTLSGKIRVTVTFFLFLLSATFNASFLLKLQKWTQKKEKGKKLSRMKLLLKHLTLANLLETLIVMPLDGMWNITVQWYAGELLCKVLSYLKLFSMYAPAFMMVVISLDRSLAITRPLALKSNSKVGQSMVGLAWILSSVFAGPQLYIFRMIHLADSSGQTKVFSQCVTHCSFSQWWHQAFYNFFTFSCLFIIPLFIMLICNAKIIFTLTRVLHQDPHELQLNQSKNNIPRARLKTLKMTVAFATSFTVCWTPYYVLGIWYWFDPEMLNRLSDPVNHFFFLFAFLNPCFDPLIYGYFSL
# How it was run: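 We seeded human GnRHR-expressing HEK293 cells for 18 hours, loaded them with calcium dye for an hour at 37 C, added test compounds, and recorded fluorescence intensity kinetically for three minutes.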
# [4] = target: KiSS-1 receptor (Homo sapiens) (UniProt Q969F8); experiment: Human kisspeptin (KISS1R) small molecule agonists, calcium flux assay in KISS1R-HEK293 cells (AID 1920064; active = well fitted curve in the direction sought with a large enough effect in the repeat runs; an effect the other way counts as inactive or inconclusive)
# KiSS-1 receptor (Homo sapiens), sequence (Q969F8 whole entry, looked up): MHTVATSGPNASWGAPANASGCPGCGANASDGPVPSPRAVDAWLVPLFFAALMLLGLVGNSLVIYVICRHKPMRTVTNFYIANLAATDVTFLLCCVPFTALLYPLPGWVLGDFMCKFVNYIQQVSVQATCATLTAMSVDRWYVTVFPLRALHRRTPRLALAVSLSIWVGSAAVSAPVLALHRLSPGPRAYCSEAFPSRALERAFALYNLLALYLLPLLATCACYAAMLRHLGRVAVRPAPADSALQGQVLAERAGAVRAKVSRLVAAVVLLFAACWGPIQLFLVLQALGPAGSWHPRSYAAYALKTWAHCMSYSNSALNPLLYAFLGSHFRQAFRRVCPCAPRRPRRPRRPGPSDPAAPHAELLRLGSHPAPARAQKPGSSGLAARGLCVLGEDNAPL
# How it was run: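 Kinetic calcium assay, 1 s sampling over 3 min at Ex/Em 480/540, in HEK293 cells engineered with human KISS1R; compounds delivered in DMSO after 1 h dye loading.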
# [5] = G protein-coupled receptor (GPCR) small molecule agonists, calcium flux assay: HEK293 wild type cell line counter screen (AID 1920065)
# How it was run: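 Calcium-sensitive dye, loaded 1 h at 37 C into cells cultured 18 h, reports compound-evoked calcium release as fluorescence (Ex/Em 480/540), measured over 3 min. Agonist mode; 15-point titrations, triplicate.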
# [6] = p53 small molecule agonists, cell-based qHTS assay with rat liver microsomes (AID 1963578)
# How it was run: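 Metabolic activation is supplied by rat liver microsomes with NADPH (each 0.5 mg/mL final). p53RE-bla cells incubate with compound 16 h at 37 C; reporter activity is measured by LiveBLAzer fluorescence.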
# [7] = p53 small molecule agonists, cell-based qHTS assay with human liver microsomes: qHTS cell viability counter screen (AID 1963579); note: nearly all actives have a fitted effect of over 45% in size
# How it was run: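 After the 460/530 nm beta-lactamase read, CellTiter-Glo was added to the same wells and luminescence measured after 30 min at room temperature, giving viability of p53RE-bla cells treated 16 h with compounds plus microsomes and NADPH.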
# [8] = p53 small molecule agonists, cell-based qHTS assay with rat liver microsomes: qHTS cell viability counter screen (AID 1963580); note: nearly all actives have a fitted effect of over 45% in size
# How it was run: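 p53RE-bla HCT-116 cells (4,000/well) rested 5 h at 37 C, then given Tox21 compounds in DMSO with rat liver microsomes (0.5 mg/mL final) plus NADPH (0.5 mg/mL final) for 16 h at 37 C. Viability read by CellTiter-Glo luminescence after 30 min at room temperature.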
# [9] = p53 small molecule agonists, cell-based qHTS assay: qHTS cell viability counter screen (AID 1963581); note: nearly all actives have a fitted effect of over 45% in size; note: potency is the fitted concentration of half-maximal effect
# How it was run: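 Following 5 h attachment, HCT-116 p53RE-bla cells took up compound for 16 h at 37 C; the reporter was read with B/G FRET substrate (2 h RT), and viability then via CellTiter-Glo ATP luminescence.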
# [10] = p53 small molecule agonists, cell-based qHTS assay (AID 1963582; active = well fitted activation curve with a large enough effect in the signal ratio in the repeat runs, not every such curve was filed as active; the % refers to the signal ratio; note: potency is the fitted concentration of half-maximal effect)
# How it was run: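 In this cell-based concentration-response screen, a p53 response element drives beta-lactamase; cells received DMSO-borne compounds after 5 h culture and were incubated a further 16 h before FRET substrate development.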
# [11] = target: 5-hydroxytryptamine receptor 2A (Homo sapiens) (UniProt P28223); experiment: 5-hydroxytryptamine receptor 2A (HTR2A) small molecule antagonists, cell-based qHTS assay (AID 1963586); note: nearly all actives have a fitted effect of over 45% in size
# 5-hydroxytryptamine receptor 2A (Homo sapiens), sequence (P28223 whole entry, looked up): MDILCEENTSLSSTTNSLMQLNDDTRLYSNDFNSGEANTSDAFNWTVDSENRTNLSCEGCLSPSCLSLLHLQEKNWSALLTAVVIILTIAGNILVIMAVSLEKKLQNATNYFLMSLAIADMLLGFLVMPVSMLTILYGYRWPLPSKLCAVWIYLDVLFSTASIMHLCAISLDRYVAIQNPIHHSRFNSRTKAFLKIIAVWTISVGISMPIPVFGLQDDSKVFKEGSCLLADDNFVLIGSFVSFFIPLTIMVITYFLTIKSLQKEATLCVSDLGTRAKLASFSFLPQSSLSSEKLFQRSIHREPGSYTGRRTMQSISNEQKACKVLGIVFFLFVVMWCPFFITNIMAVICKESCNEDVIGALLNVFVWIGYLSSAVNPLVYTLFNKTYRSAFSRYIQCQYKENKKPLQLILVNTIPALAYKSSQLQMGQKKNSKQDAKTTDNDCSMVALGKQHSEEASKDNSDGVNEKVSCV
# How it was run: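 Antagonist-mode intracellular calcium assay: DOI (4 nM) added after 5 min compound pre-incubation at room temperature to dye-loaded HTR2A-CHO cells. Fluorescence followed for 3 min, sampled every second.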
# [12] = target: Muscarinic acetylcholine receptor M1 (Homo sapiens) (UniProt P11229); experiment: Cholinergic receptor muscarinic 1 (CHRM1) small molecule antagonists, cell-based qHTS assay (AID 1963588); note: nearly all actives have a fitted effect of over 40% in size
# Muscarinic acetylcholine receptor M1 (Homo sapiens), sequence (P11229 whole entry, looked up): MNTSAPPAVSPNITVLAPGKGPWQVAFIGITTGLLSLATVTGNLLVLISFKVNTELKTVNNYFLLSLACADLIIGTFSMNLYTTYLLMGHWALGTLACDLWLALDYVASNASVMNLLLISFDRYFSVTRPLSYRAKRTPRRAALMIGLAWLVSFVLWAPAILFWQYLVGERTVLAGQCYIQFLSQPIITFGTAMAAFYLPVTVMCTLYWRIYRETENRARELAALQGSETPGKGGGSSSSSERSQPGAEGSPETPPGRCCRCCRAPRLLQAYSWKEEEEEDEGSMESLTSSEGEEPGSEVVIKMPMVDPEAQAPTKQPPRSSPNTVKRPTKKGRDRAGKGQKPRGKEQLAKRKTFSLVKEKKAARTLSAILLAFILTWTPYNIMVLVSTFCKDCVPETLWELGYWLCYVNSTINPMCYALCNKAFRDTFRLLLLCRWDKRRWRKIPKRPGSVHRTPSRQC
# How it was run: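 CHRM1-CHO calcium-flux assay, antagonist mode. Cells were seeded 18 h, dye-loaded 1 h at 37 C and given compound for 5 min at RT, then acetylcholine was added at 50nM. FDSS fluorescence was read 3 min; 15 concentrations, three runs.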
# [13] = target: Muscarinic acetylcholine receptor M1 (Homo sapiens) (UniProt P11229); experiment: Cholinergic receptor muscarinic 1 (CHRM1) small molecule agonists, cell-based qHTS assay (AID 1963589); note: nearly all actives have a fitted effect of over 35% in size
# How it was run: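 Measures agonist-induced intracellular calcium rise. Stable human CHRM1 CHO line, 1 h dye load at 37 C, compounds from DMSO, kinetic fluorescence read.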
# [14] = cAMP Responsive Elements (CRE) small molecule antagonists, cell-based qHTS assay (AID 1963591; active = well fitted inhibition curve with a large enough effect in the signal ratio in the repeat runs, not every such curve was filed as active; the % refers to the signal ratio)
# How it was run: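 HEK293T cells carrying a CRE-driven beta-lactamase reporter receive compound and NKH477 (0.25 uM final) for 3 h. Fluorescence from LiveBLAzer B/G FRET substrate is read after 2 h at room temperature.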
# [15] = target: Beta-2 adrenergic receptor (Homo sapiens) (UniProt P07550); experiment: Adrenergic beta2 receptor (ADRB2) small molecule antagonists, cell-based qHTS assay (AID 1963592); note: nearly all actives have a fitted effect of over 50% in size; note: potency is the fitted concentration of half-maximal effect
# Beta-2 adrenergic receptor (Homo sapiens), sequence (P07550 whole entry, looked up): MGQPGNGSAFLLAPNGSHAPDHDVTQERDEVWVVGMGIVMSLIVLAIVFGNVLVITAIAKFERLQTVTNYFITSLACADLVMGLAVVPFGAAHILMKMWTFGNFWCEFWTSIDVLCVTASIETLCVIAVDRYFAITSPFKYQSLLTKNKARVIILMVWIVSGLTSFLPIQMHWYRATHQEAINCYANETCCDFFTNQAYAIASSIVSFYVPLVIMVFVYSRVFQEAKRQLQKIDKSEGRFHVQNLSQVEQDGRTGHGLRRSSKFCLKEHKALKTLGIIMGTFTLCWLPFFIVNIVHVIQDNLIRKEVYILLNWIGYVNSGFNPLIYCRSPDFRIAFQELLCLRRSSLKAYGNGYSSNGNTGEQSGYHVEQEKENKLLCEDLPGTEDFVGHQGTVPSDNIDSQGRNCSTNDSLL
# How it was run: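 Cells (CHO, stable ADRB2 overexpression) incubated 18-20hr at 37C; compounds added from DMSO; agonist mix (1nM isoproterenol, 100uM IBMX, 25uM Ro-20-1724) added; 0.5hr RT; d2-cAMP and anti-cAMP-cryptate added; 1hr RT; 665/615 nm read.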
# [16] = target: D(2) dopamine receptor (Homo sapiens) (UniProt P14416); experiment: Dopamine D2 receptor (DRD2) small molecule agonists, cell-based qHTS assay (AID 1963594); note: nearly all actives have a fitted effect of over 35% in size
# D(2) dopamine receptor (Homo sapiens), sequence (P14416 whole entry, looked up): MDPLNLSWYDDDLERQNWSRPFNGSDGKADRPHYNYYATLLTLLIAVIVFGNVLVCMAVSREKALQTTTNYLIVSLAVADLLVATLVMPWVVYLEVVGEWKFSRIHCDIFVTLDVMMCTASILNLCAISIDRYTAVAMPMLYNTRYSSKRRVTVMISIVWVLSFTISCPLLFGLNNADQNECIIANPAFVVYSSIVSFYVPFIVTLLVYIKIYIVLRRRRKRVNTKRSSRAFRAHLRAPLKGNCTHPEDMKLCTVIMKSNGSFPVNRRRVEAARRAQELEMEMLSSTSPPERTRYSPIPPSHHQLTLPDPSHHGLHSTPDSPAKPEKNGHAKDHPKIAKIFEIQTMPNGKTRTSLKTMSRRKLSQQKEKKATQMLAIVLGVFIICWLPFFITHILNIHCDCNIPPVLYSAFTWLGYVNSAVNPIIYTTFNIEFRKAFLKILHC
# How it was run: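 HEK293 cells stably expressing DRD2 were cultured 24 h at 37 C, then given Ro20-1724 (0.1 mM final) and compounds for 10 min at room temperature. NKH477 (200nM) was then added for 30 min. cAMP was read by HTRF.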
# [17] = target: D(2) dopamine receptor (Homo sapiens) (UniProt P14416); experiment: Dopamine D2 receptor (DRD2) small molecule antagonists, cell-based qHTS assay (AID 1963595; active = well fitted inhibition curve with a large enough effect in the signal ratio in the repeat runs, with a control signal flat; the % refers to the signal ratio; note: potency is the fitted concentration of half-maximal effect)
# How it was run: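 HEK293 cells stably expressing DRD2 were preincubated with 0.1 mM Ro20-1724, then with compound for 10 min at room temperature. Cells were stimulated with 200 nM NKH477 plus 12 nM quinpirole for 30 min, and cAMP was read by HTRF.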
# [18] = target: 5-hydroxytryptamine receptor 2A (Homo sapiens) (UniProt P28223); experiment: 5-hydroxytryptamine receptor 2A (HTR2A) small molecule agonists, cell-based qHTS assay (AID 1963587); note: nearly all actives have a fitted effect of over 30% in size
# How it was run: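 HTR2A-CHO cells, plated 18 h at 37 C/5% CO2, dye-loaded 1 h at 37 C; compounds in DMSO added by pin tool (agonist mode). Intracellular calcium flux read as kinetic fluorescence on FDSS over 2 min at 1 s intervals.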
# [19] = cAMP Responsive Elements (CRE) small molecule agonists, cell-based qHTS assay (AID 1963590)
# How it was run: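 A CRE-responsive beta-lactamase reporter in HEK 293T cells was used. Treatment ran 3 h at 37 C; detection used LiveBLAzer B/G FRET substrate for 2 h at room temperature.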
SMILES,Potency [1],Potency [2],Potency [3],outcome [4],outcome [5],Potency [6],Potency [7],Potency [8],Potency [9],Potency [10],Potency [11],Potency [12],Potency [13],Potency [14],Potency [15],Potency [16],Potency [17],Potency [18],Potency [19]
CCCCCc1ccc(N)cc1,inactive,inactive,inactive,inactive,inactive,inactive,inactive,inactive,inactive,inactive,inactive,inactive,inactive,inactive,inactive,inactive,inactive,,
CC(CNC1CCCCC1)OC(=O)c1ccccc1 (centres undefined),inactive,inactive,inactive,inactive,inactive,inactive,inactive,inactive,inactive,inactive,,,inactive,inactive,inactive,inactive,inactive,inactive,inactive
CO[C@@H]1COCC[C@@H]1N[C@@H]1CC[C@@](C(=O)N2CCc3ncc(C(F)(F)F)cc3C2)(C(C)C)C1,inactive,inactive,inactive,inactive,inactive,inactive,inactive,inactive,inactive,inactive,inactive,,inactive,inactive,,inactive,inactive,inactive,inactive
c1ccc(SSc2ccccc2)cc1,inactive,27.5 µM (active),inactive,inactive,inactive,inactive,inactive,inactive,inactive,inactive,inactive,inactive,inactive,,inactive,inactive,inactive,inactive,
CCNC(=O)C(C)OC(=O)Nc1ccccc1 (centres undefined),inactive,inactive,inactive,inactive,inactive,inactive,inactive,inactive,inactive,inactive,inactive,inactive,inactive,inactive,,,inactive,inactive,inactive
CC(C)=CCC1=C(O)c2ccccc2C(=O)C1=O,inactive,60.8 µM (active),inactive,inactive,inactive,inactive,inactive,inactive,3.61 µM (active),4.06 µM (active),inactive,inactive,inactive,inactive,,inactive,,,
C=CC(C)C#N (centres undefined),inactive,inactive,inactive,inactive,inactive,inactive,inactive,inactive,inactive,inactive,inactive,inactive,inactive,inactive,inactive,inactive,inactive,,inactive
NS(=O)(=O)c1cc(C(=O)O)cc(N2CCCC2)c1Oc1ccccc1,inactive,inactive,inactive,inactive,inactive,inactive,inactive,inactive,,inactive,inactive,inactive,inactive,inactive,inactive,inactive,inactive,inactive,inactive
CO[C@H]1C=CO[C@@]2(C)Oc3c(C)c(O)c4c(O)c(cc(O)c4c3C2=O)NC(=O)/C(C)=C\C=C/[C@H](C)[C@H](O)[C@@H](C)[C@@H](O)[C@@H](C)[C@H](OC(C)=O)[C@@H]1C,54.9 µM (active),27.5 µM (active),inactive,inactive,inactive,inactive,inactive,inactive,inactive,,inactive,,inactive,inactive,,inactive,,inactive,
O=C1OC(OC(=O)c2cccnc2Nc2cccc(C(F)(F)F)c2)c2ccccc21 (centres undefined),inactive,13.3 µM (active),inactive,inactive,inactive,inactive,inactive,,inactive,inactive,inactive,inactive,inactive,inactive,inactive,,inactive,inactive,inactive
CCCCCCCCC1CO1 (centres undefined),inactive,inactive,inactive,inactive,inactive,inactive,,inactive,inactive,inactive,,inactive,inactive,inactive,inactive,inactive,inactive,inactive,inactive
O=C1CC2(CCCC2)CC(=O)N1CCNCC1COc2ccccc2O1 (centres undefined),inactive,inactive,inactive,inactive,inactive,inactive,inactive,inactive,,,,inactive,inactive,,inactive,,0.75 µM (active),,
O=C(c1ccccc1)c1ccc2n1CCC2C(=O)O (centres undefined),inactive,inactive,inactive,inactive,inactive,inactive,inactive,,inactive,,,,,,inactive,inactive,inactive,,
COc1ccc2nc(NC(=O)Nc3ccccc3)sc2c1,inactive,0.596 µM (active),inactive,inactive,inactive,inactive,inactive,inactive,,inactive,inactive,,inactive,inactive,11.9 µM (active),inactive,inactive,inactive,inactive
